Results on 13 compounds are retold here after PubChem BioAssay (NCATS).

Assay [1] can be described thus: qHTS drug screen for cell cycle checkpoint inhibitors in PARPi-resistant BRCA-mutant ovarian cancer cell lines. (AID 1963452; calls by dose curve). The following applies: PEO1/OlaR viability, CellTiter-Glo luminescence, 96 h, stronger effect = lower value. The gist of the method: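 PEO1, PEO4 and PEO1/OlaR ovarian cancer cells, 600 per well, exposed 96 h at 37C to a dilution series. Viability read by CellTiter-Glo luminescence, normalized to DMSO and empty wells; activity summarized as Z-AUC.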
(In general: Quantitative high-throughput screening tests each substance at several concentrations.)

Assay [2] has as its target Cytochrome P450 2D6 (Homo sapiens) (UniProt P10635). Kind of assay: qHTS for inhibitors of CYP2D6 against the NCATS DSHEA and TCM libraries (AID 1919972). Further: on the % scale 0 is the no-effect control and ±100 the full control effect. The following applies: CYP2D6 enzymatic inhibition, luminescence qHTS; series mostly up to 34.1 µM. In a few lines:
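Luminescent P450-Glo read-out of CYP2D6 turnover of a luciferin substrate after NADPH-driven reaction of 30-45 min at room temperature. Compounds were first preincubated 15 min with enzyme at titrated concentrations; quinidine was the intraplate control.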

For assay [3], the target named is Cytochrome P450 2C9 (Homo sapiens) (UniProt P11712). Kind of assay: qHTS for inhibitors of CYP2C9 against the NCATS DSHEA and TCM libraries (AID 1919973). Further: potency means the concentration at half of the fitted maximal effect. The settings on record: recombinant CYP2C9 enzyme activity, luminescence; series mostly up to 34.1 µM. The gist of the method:
(§1)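 Read-out is luminescence after P450-Glo detection (30 min, RT). Before that: 15 min compound–enzyme preincubation, then 30-45 min reaction with 1x NADPH regeneration solution, substrate concentration isoform-specific.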

Assay [4] concerns the target Cytochrome P450 2C19 (Homo sapiens) (UniProt P33261). In words: qHTS for inhibitors of CYP2C19 against the NCATS DSHEA and TCM libraries (AID 1919974).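 Further: luminescence from luciferin released by CYP2C19 oxidation of a pro-luciferin substrate.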 Further: potency means the concentration at half of the fitted maximal effect. The following applies: CYP2C19 enzyme inhibition, luminescence qHTS; series mostly up to 34.1 µM. The gist of the method: as §1
Assay [5] is described as follows: KB-3-1 P-gp reporter qHTS against the NCATS DSHEA and TCM libraries (AID 1919975). Further: 0% is about no effect. The following applies: KB-3-1 parental cells, CellTiter-Glo luminescence viability, 72 h; series mostly up to 26.1 µM. The gist of the method: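 CellTiter-Glo luminescence viability readout; KB-3-1 parental cells, 500/well, attached ~4 h, then compound for ~72 h, 37C, 5% CO2. Bortezomib intraplate control.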

The target of assay [6] is Cytochrome P450 1A2 (Homo sapiens) (UniProt P05177). Kind of assay: qHTS for inhibitors of CYPIA2 against the NCATS DSHEA and TCM libraries (AID 1919976).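 Further: light from luciferin formed by CYP1A2 from a pro-luciferin substrate; on the % scale 0 is the no-effect control and ±100 the full control effect.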 The settings on record: recombinant CYP1A2 enzyme activity, luminescence; series mostly up to 37 µM. In a few lines:
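CYP1A2 + luciferin substrate, 100 mM KPO4-type buffer; cmpd 15 min RT; 1x NADPH regen, 30-45 min RT dark; detection reagent 30 min RT; luminescence. Minus-enzyme wells as background; furafylline intraplate control.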

The nature of assay [7]: qHTS Counterscreen for compound interference against the NCATS DSHEA and TCM libraries (AID 1919978).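 Further: compounds preincubated with 1 µM D-luciferin or buffer before detection reagent; % of control where 0% means no effect.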 The settings on record: firefly luciferase detection reagent interference, luminescence. In a few lines: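 Luminescence counterscreen for detection-kit interference: compounds at 19.5 nM–39.8 uM final, 15 min RT with 1 uM D-luciferin or buffer only; detection reagent added, 30 min RT, then read.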

Assay [8] in a line: Dual reporter qHTS for agonist of Pregnane X Receptor (hPXR) against the NCATS DSHEA and TCM libraries: Fluorescence readout (AID 1920058). Further: 0% is about no effect. The settings on record: PXR dual reporter cells; series mostly up to 40 µM. In a few lines: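 HepG2 hPXR-Luc, 2000 cells/well, 5 h attach; cpds ~24 h, 37 °C/5% CO2; CellTiter-Fluor 1 h; fluor. Ex/Em 405/540 nm = viability.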
Assay [9] deals with Nuclear receptor subfamily 1 group I member 2 (Homo sapiens) (UniProt O75469). In words: Dual reporter qHTS for agonist of Pregnane X Receptor (hPXR) against the NCATS DSHEA and TCM libraries: Luminescence readout (AID 1920059). Further: 0% is about no effect. The following applies: hPXR dual reporter cells, luciferase luminescence agonist; series mostly up to 40 µM. The gist of the method:
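hPXR-Luc HepG2 cells, 2000/well in 5% charcoal-stripped FBS medium, attached 5 h, then exposed 24 h at 37C to compounds. Viability by CellTiter-Fluor, then luciferase luminescence with ONE-Glo.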

The target is the same in assay [10]. In words: Dual reporter qHTS for antagonist of Pregnane X Receptor (hPXR) against the NCATS DSHEA and TCM libraries: Luminescence Readout (AID 1920060).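 Further: HepG2 cells carrying hPXR luciferase reporter stimulated with rifampicin at 2 µM; 0% is about no effect.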 The following applies: hPXR dual reporter cells, luciferase luminescence, antagonist mode; series mostly up to 40 µM. The gist of the method:
(§2)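 In antagonist mode, 2 uM rifampicin was added to hPXR-Luc HepG2 cells alongside test substances, incubated 24 h at 37 C; luminescence gave reporter activity, and CellTiter-Fluor fluorescence (405/540 nm) gave viability.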

Assay [11] is described as follows: Dual reporter qHTS for antagonist of Pregnane X Receptor (hPXR) against the NCATS DSHEA and TCM libraries: Fluorescence Readout (AID 1920061). Further: 0% is about no effect. The following applies: PXR dual reporter cells, antagonist mode; series mostly up to 40 µM. The gist of the method: as §2
A short description of assay [12]: qHTS for identification of novel therapeutic agents for treatment of microphthalmiaassociated transcription factor (MiT) renal cell carcinoma (RCC) (AID 1963991). The following applies: CellTiter-Glo, 48 h, stronger effect = lower value. The gist of the method: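 Curves over 11 concentrations were fitted to CellTiter-Glo luminescence, scaled between empty wells (0%) and DMSO (100%) viability. Cells were UOK109, UOK124 and UOK145 TFE3-fusion RCC lines at 500/well, exposed 48 hours at 37 C.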

The mark [13] stands for this setting: measured here: PEO1 parental Z-AUC.

Records with an inconclusive call do not appear. Calls of active or inactive are those of the source. Unless noted, the call rests on the fitted dose curve; in most records, active means well fitted curve in the direction sought with a large enough effect; inconclusive means small, poorly fitted or top-dose-only effect, or another doubt; inactive means no such curve, though single readings can be large; an effect the other way counts as inactive or inconclusive.

Chain of Nuclear receptor subfamily 1 group I member 2 (Homo sapiens) (O75469 whole entry, looked up): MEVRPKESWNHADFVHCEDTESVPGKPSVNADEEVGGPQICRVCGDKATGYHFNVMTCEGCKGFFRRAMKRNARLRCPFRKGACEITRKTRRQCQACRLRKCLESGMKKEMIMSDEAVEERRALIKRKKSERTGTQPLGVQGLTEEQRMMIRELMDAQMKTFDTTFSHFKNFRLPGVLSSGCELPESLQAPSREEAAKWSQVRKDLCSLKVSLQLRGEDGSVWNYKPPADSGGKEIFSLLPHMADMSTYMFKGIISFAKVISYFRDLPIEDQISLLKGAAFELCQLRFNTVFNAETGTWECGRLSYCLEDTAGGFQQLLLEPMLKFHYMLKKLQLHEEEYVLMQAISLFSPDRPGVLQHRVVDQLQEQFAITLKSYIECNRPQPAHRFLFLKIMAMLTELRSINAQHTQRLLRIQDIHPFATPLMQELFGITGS
Chain of Cytochrome P450 2C19 (Homo sapiens) (P33261 whole entry, looked up): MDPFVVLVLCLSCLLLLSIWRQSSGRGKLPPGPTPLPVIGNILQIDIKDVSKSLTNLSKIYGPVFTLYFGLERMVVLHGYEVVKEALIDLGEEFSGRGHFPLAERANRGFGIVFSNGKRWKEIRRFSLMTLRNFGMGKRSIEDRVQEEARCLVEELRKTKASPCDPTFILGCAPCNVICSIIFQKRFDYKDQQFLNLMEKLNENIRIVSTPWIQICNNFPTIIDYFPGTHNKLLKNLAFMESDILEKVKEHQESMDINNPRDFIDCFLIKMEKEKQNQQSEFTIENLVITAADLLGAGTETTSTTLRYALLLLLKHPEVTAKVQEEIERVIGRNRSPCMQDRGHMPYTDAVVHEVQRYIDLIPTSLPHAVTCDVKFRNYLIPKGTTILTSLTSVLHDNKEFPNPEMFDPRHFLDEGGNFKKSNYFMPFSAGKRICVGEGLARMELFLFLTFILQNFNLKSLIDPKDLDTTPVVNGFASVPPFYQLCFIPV
Chain of Cytochrome P450 2C9 (Homo sapiens) (P11712 whole entry, looked up, canonical isoform): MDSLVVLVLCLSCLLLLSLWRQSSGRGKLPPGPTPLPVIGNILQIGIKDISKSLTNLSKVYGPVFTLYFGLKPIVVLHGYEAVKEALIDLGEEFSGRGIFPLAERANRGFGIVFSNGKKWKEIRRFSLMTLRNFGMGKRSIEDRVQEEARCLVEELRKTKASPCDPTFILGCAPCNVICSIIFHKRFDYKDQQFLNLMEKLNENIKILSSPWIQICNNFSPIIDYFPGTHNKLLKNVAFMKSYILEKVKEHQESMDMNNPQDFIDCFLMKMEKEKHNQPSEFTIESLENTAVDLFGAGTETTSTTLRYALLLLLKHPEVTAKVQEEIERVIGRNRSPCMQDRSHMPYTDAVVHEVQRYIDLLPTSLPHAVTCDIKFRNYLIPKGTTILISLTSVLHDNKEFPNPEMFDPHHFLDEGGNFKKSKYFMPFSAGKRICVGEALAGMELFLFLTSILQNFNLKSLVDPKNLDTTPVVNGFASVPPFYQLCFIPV
Chain of Cytochrome P450 2D6 (Homo sapiens) (P10635 whole entry, looked up): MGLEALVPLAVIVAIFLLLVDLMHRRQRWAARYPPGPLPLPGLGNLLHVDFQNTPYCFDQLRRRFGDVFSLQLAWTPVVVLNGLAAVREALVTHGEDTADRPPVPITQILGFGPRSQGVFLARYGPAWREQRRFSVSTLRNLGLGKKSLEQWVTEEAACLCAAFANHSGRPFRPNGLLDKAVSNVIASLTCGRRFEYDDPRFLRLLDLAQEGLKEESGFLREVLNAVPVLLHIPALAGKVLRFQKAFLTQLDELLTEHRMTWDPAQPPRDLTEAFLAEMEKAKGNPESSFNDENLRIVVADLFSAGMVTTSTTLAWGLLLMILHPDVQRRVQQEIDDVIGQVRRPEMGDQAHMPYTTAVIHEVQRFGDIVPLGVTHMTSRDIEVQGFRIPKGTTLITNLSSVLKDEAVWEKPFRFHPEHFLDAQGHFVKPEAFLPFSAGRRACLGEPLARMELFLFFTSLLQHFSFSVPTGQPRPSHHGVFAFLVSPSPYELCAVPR
Chain of Cytochrome P450 1A2 (Homo sapiens) (P05177 whole entry, looked up): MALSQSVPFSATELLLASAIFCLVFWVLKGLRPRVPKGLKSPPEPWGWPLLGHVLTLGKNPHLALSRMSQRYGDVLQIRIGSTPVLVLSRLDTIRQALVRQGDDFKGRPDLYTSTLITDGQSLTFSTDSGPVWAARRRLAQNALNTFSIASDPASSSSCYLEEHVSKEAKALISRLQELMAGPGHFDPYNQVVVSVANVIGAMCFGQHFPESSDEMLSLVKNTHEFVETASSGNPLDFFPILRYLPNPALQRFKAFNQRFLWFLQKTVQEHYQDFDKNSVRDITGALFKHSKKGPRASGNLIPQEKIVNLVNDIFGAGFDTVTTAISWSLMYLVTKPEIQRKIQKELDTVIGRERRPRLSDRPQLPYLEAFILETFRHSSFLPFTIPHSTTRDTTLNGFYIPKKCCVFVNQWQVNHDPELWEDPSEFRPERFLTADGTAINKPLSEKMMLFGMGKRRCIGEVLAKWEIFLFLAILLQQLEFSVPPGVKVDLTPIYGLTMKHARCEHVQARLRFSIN

For the compound `CCOc1ccccc1N=Nc1c(C)[nH]n(-c2nc(-c3ccccc3)cs2)c1=O`, the Z-AUC in assay [1] is 1.3 (inactive); in assay [1] (setting [13]), 1.25; in assay [1] (measured here: PEO4 Z-AUC), 1.22.
On to `OC[C@H]1O[C@@H](OCCc2ccc(O)cc2)[C@H](O)[C@@H](O)[C@H]1O`, for which the compound was called inactive in assay [2], in [5], in assay [6], in [10] and in assay [11]. In addition, the Potency result in assay [3], in [4], in [8] and in assay [9] was “inactive” throughout. Moreover, in assay [7], the max response was 1.11% (inactive). The z-score in assay [12] (TFE3-RCC UOK109 viability, measured here: UOK109 Z-AUC) was 0.167; in assay [12] (TFE3-RCC viability, measured here: UOK124 Z-AUC) it was 0.0834; in assay [12] (TFE3-RCC viability, measured here: UOK145 Z-AUC), -0.171.
As for `CCCCCCCCCCCCCC(=O)N[C@H](CO)[C@H](O)c1ccc([N+](=O)[O-])cc1`, the figures for the Z-AUC in assay [1], in [1] (setting [13]) and in assay [1] (measured here: PEO4 Z-AUC) were 1.33 (inactive), 1.09 and 1.02, respectively.
`O=C(Nc1ccc(OC(F)(F)F)cc1)c1sccc1NCc1ccnc2ccccc12`: the Z-AUC is 0.246 (inactive) in assay [1], -0.378 in [1] (setting [13]) and -0.233 in assay [1] (measured here: PEO4 Z-AUC).
On to `O=C(NC[C@H](O)CO)c1ccncc1Nc1ccc(I)cc1F`, for which the Z-AUC in [1] is -0.995 (inactive); in assay [1] (setting [13]) it was -0.351; in [1] (measured here: PEO4 Z-AUC), -0.367.
On to `CCN1CCC(n2cc(CNc3cc(Cl)c4ncc(C#N)c(Nc5ccc(F)c(Cl)c5)c4c3)nn2)CC1`, for which the Z-AUC is -1.28 (inactive) in assay [1], -0.754 in [1] (setting [13]) and -1.71 in assay [1] (measured here: PEO4 Z-AUC).
Consider `CC(C)C[C@@H](C(=O)N[C@H](C(=O)OC1CCCC1)c1ccccc1)[C@H](O)C(=O)NO`, for which the Z-AUC is -0.457 (inactive) in assay [1], -0.511 in assay [1] (setting [13]) and -0.774 in assay [1] (measured here: PEO4 Z-AUC).
The like results for `CC(C)C[C@H](NC(=O)c1cc2ccccc2s1)C(=O)N1CCN(C(=O)[C@H](CO)NS(=O)(=O)c2ccc(Cl)cc2Cl)CC1` were, in that order, -0.613 (inactive), -0.17 and -1.13.
Turning to `Cc1cccc(-c2[nH]c(C(C)(C)C)nc2-c2ccc3c(c2)OCO3)n1`, the figures for the Z-AUC in [1], in [1] (setting [13]) and in assay [1] (measured here: PEO4 Z-AUC) were -0.37 (inactive), -0.0617 and 0.278, respectively.
Regarding `CNC(=O)c1ccc2c(C(=Nc3cccc(CN(C)C)c3)c3ccccc3)c(O)[nH]c2c1`, the Z-AUC is -0.0393 (inactive) in assay [1], 0.42 in [1] (setting [13]) and 0.638 in assay [1] (measured here: PEO4 Z-AUC).
Take `O=c1cc(-c2ccc(O)c(O)c2)oc2cc(O)cc(O)c12`: the compound was classed as inactive in [2], in assay [5] and in assay [10]. Moreover, the Potency in assay [3] is 11.2 µM (active); in assay [4], 7.94 µM (active). The max response in [7] was -0.391% (inactive). The Potency result in assay [8] was “inactive”. Moreover, the Z-AUC in [1] is 0.185 (inactive); in assay [1] (setting [13]) it was 0.49; in assay [1] (measured here: PEO4 Z-AUC), 0.398.
Turning to `Nc1ccn([C@@H]2O[C@H](CO)[C@@H](O)[C@H]2O)c(=O)n1`, the values for the Z-AUC in assay [1], in [1] (setting [13]) and in assay [1] (measured here: PEO4 Z-AUC) were 0.821 (inactive), 1.45 and 1.4, respectively.
Turning to `COc1cc2nccc(Oc3ccc(NC(=O)Nc4cc(C)on4)c(Cl)c3)c2cc1OC`, the Z-AUC is -0.11 (inactive) in assay [1], 0.0474 in [1] (setting [13]) and 0.0316 in assay [1] (measured here: PEO4 Z-AUC).
